Results on 71 compounds are retold here after PubChem BioAssay AID694 (Emory University Molecular Libraries Screening Center, 2007).

The structures appear in SMILES notation. In all, about 1,300 compounds went through this assay and about 25 (2%) were called active. No rule for the calls is given here. The sample as a whole holds a higher share of actives than the screen did.

The assay deals with Estrogen receptor (Homo sapiens) (UniProt P03372). Briefly: blockers of coactivator recruitment to ERα – biochemical, LOPAC library, TR-FRET, primary screen (AID 694).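 Also: receptor was agonist-bound with estradiol present during the assay.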 The following applies: TR-FRET ERalpha-coactivator peptide binding, stronger effect = higher value.

In general, inhibition refers to the drop in the measured response relative to a control, in per cent.

Estrogen receptor (Homo sapiens), sequence (P03372 whole entry, looked up): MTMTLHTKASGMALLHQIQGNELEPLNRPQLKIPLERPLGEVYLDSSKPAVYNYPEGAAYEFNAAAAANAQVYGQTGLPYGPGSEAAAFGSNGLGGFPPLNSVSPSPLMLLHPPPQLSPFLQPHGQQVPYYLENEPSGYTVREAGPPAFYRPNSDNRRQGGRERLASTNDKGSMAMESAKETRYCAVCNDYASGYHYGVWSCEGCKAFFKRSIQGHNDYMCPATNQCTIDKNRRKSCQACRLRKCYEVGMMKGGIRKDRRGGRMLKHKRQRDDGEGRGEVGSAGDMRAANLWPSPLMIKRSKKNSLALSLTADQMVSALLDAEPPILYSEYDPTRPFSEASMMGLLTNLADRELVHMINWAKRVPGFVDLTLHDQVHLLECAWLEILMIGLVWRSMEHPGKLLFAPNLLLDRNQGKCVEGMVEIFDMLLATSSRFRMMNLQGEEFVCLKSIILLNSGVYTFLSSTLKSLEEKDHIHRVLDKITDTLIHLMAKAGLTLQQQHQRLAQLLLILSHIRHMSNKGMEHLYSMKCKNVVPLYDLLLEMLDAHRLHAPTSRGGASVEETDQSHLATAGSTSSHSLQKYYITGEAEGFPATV

For the compound `O=C(Cc1ccc(Cl)c(Cl)c1)OCCN1CCCC1`, the inhibition reads like this: (at 45 µM) -23.1% (inactive); (inhibition, at 15 µM) -1.83%.
For `NC(N)=NCCCCN=C(N)N`, in that order: -1.43% (inactive) and 22.8%.
Take `CN(C)CCCN1c2ccccc2Sc2ccc(C(F)(F)F)cc21`: the inhibition was 1.43% (inactive) (at 45 µM) and 1.81% (inhibition, at 15 µM).
On to `Cn1c(=O)c2[nH]c(C3CCCC3)nc2n(C)c1=O`, for which the inhibition reads like this: (at 45 µM) 1.28% (inactive); (inhibition, at 15 µM) -1.01%.
For `O=c1c(O)c(-c2ccc(O)c(O)c2)oc2cc(O)cc(O)c12`, in that order: 59.6% (inactive) and 26.6%.
For `CSc1nc(N)c2ncn([C@@H]3O[C@H](COP(=O)(O)OP(=O)(O)OP(=O)(O)O)[C@H](O)C3O)c2n1` (some centres not stated), in that order: -1.74% (inactive) and -5.35%.
For `Oc1cc(O)c2c(c1)O[C@H](c1ccc(O)c(O)c1)[C@@H](O)C2`, in that order: 26.6% (inactive) and 10.3%.
Take `CC1=C(CC(=O)O)c2cc(F)ccc2/C1=C\c1ccc(S(C)(=O)=O)cc1`: the inhibition by setting is: (at 45 µM) 2.44% (inactive); (inhibition, at 15 µM) 2.34%.
With `CC#C[C@]1(O)CC[C@H]2[C@@H]3CCC4=CC(=O)CCC4=C3[C@@H](c3ccc(N(C)C)cc3)C[C@@]21C`, the inhibition by setting is: (at 45 µM) 4.52% (inactive); (inhibition, at 15 µM) 1.37%.
The like results for `Nc1ncnc2c1nc(Sc1ccc(Cl)cc1)n2C1OC2COP(=O)(O)O[C@@H]2[C@@H]1O` (some centres not stated) were, in that order, 2.25% (inactive) and -0.54%.
In the case of `CSc1nc(N)c2ncn([C@@H]3O[C@H](COP(=O)(O)OP(=O)(O)O)[C@H](O)C3O)c2n1` (some centres not stated), the inhibition was 2.87% (inactive) (at 45 µM) and -1.28% (inhibition, at 15 µM).
For `COc1ccc(/C=C/C(=O)Nc2ccccc2C(=O)O)cc1OC`, in that order: 3.42% (inactive) and 4.38%.
In the case of `Cc1c(C)c2c(c(C)c1O)CCC(C)(CN1CCN(c3cc(N4CCCC4)nc(N4CCCC4)n3)CC1)O2` (configuration not stated), the inhibition (at 45 µM) is -11.9% (inactive) and the inhibition (inhibition, at 15 µM) is -0.19%.
For `Cc1cc(NC(=O)Nc2ccc3c(ccn3C)c2)sn1`, in that order: 0.07% (inactive) and -2%.
The like results for `CCSC(=N)N` were, in that order, -21.8% (inactive) and 0.66%.
Consider `CCCCCCCC/C=C\CCCCCCCC(=O)NCCO`, for which the inhibition (at 45 µM) is 7.02% (inactive) and the inhibition (inhibition, at 15 µM) is 9.1%.
The like results for `Oc1ccc(-c2nc(-c3ccc(F)cc3)c(-c3ccncc3)[nH]2)cc1` were, in that order, -3.04% (inactive) and -1.6%.
As to `C[C@@H](Oc1ccc(Oc2cnc3ccc(Cl)cc3n2)cc1)C(=O)O`, the inhibition by setting is: (at 45 µM) -0.82% (inactive); (inhibition, at 15 µM) -2.92%.
For `CC(=O)N1CCN(c2ccc(OC[C@H]3CO[C@](Cn4ccnc4)(c4ccc(Cl)cc4Cl)O3)cc2)CC1`, in that order: -0.23% (inactive) and 1.67%.
For `CN(C)C(=O)/N=N/C(=O)N(C)C`, the inhibition runs as follows: (at 45 µM) -2.24% (inactive); (inhibition, at 15 µM) -4.27%.
For `O=C(O)C1=CC(=C(c2ccc(O)c(C(=O)O)c2)c2ccc(O)c(C(=O)O)c2)C=CC1=O`, in that order: 88.6% [fluorescence artefact?] (active) and 76%.
Take `CC(C)(Sc1ccc(CCN(CCCCC2CCCCC2)C(=O)NC2CCCCC2)cc1)C(=O)O`: the inhibition (at 45 µM) is 43.1% (inactive) and the inhibition (inhibition, at 15 µM) was 8.46%.
For `CCCCCCC/C=C\CCCCCCCCC(=O)O`, in that order: 63.2% (inactive) and 46.6%.
The like results for `C[N+](C)(C)CCOC(=O)CCC(=O)OCC[N+](C)(C)C` were, in that order, -6.43% (inactive) and 0.18%.
For `CN1C(C)(C)CCCC1(C)C`, in that order: -1.09% (inactive) and -2.02%.
On to `Cc1cccc(C)c1OCC(N)C(C)C` (configuration not stated), for which the inhibition runs as follows: (at 45 µM) -0.93% (inactive); (inhibition, at 15 µM) -1.42%.
The like results for `O=c1[nH]c2cc(C(F)(F)F)ccc2n1-c1cc(C(F)(F)F)ccc1O` were, in that order, 2.02% (inactive) and 1.4%.
For `COc1ccccc1NC(=O)Nc1nc(-c2cccnc2)nc2ccccc12`, in that order: 7.9% (inactive) and 4.04%.
For `O=S(=O)(O)C1CCNCC1`, in that order: 1.25% (inactive) and 4.59%.
For the compound `Nc1ncn([C@@H]2O[C@H](CO)[C@@H](O)[C@H]2O)c(=O)n1`, the inhibition runs as follows: (at 45 µM) -1.93% (inactive); (inhibition, at 15 µM) -4.32%.
For `CC[N+](CC)(CC)CC(=O)Nc1c(C)cccc1C`, in that order: -2.22% (inactive) and 1.79%.
For `CC(C)C[C@H](N)CSSC[C@@H](N)CC(C)C`, in that order: 0.5% (inactive) and -0.82%.
With `O=C(O)c1cc([N+](=O)[O-])ccc1NCCCc1ccccc1`, the inhibition was 1.89% (inactive) (at 45 µM) and -3.54% (inhibition, at 15 µM).
For `CC1=C(C(=O)O)N2C(=O)[C@@H](NC(=O)C(N)c3ccccc3)[C@H]2SC1` (some centres not stated), in that order: -5% (inactive) and -4.71%.
The like results for `O=c1c(O)c(-c2cc(O)c(O)c(O)c2)oc2cc(O)cc(O)c12` were, in that order, 84% [fluorescence artefact?] (active) and 62.7%.
The like results for `COC(=O)c1c(-c2cc(OC)c(OC)c(OC)c2)c2ccnc(OCc3ncccn3)c2c(=O)n1Cc1ccnc(C)c1` were, in that order, -0.01% (inactive) and 7.82%.
As to `CN(C)CCN(Cc1cccs1)c1ccccn1`, the inhibition was 0.3% (inactive) (at 45 µM) and 3.28% (inhibition, at 15 µM).
`CN(C)CCCO[C@@H]1[C@H]2OC(C)(C)O[C@H]2O[C@@H]1C(O)CO` (some centres not stated): the inhibition runs as follows: (at 45 µM) 6.83% (inactive); (inhibition, at 15 µM) -5.23%.
The like results for `NCC(O)C1CCCCCCC1` (configuration not stated) were, in that order, -4.78% (inactive) and 1.99%.
For `CC[N+](C)(C)Cc1ccccc1Br`, in that order: -6.37% (inactive) and -2.6%.
The like results for `COC(=O)[C@H]1[C@H]2C[C@H]3c4[nH]c5ccccc5c4CCN3C[C@H]2CC[C@@H]1O` were, in that order, 1.18% (inactive) and 3.29%.
On to `CSc1ccc2c(c1)N(CCC1CCCCN1C)c1ccccc1S2` (configuration not stated), for which the inhibition reads like this: (at 45 µM) 13.6% (inactive); (inhibition, at 15 µM) 10.5%.
Consider `COc1ccccc1CNCCCCCCNCCCCCCCCNCCCCCCNCc1ccccc1OC`, for which the inhibition by setting is: (at 45 µM) 10.9% (inactive); (inhibition, at 15 µM) 6.92%.
The like results for `N=c1ccn2c(n1)OC1[C@@H](O)[C@@H](CO)O[C@H]12` (some centres not stated) were, in that order, -2.34% (inactive) and 1.25%.
For `Cc1c(CC(C)(C)C(=O)O)n(Cc2ccc(Cl)cc2)c2ccc(F)cc12`, the inhibition by setting is: (at 45 µM) 9.14% (inactive); (inhibition, at 15 µM) 5.8%.
The like results for `CC(C)[C@@H]1NC(=O)[C@H](CCCCN)NC(=O)[C@@H](Cc2c[nH]c3ccccc23)NC(=O)[C@H](Cc2ccc(O)cc2)NC(=O)[C@H](C)N(C)C(=O)[C@H](Cc2ccccc2)NC1=O` were, in that order, 5.89% (inactive) and -1.62%.
As for `CCCCN1CCC(COC(=O)c2cc(Cl)c(N)c3c2OCCO3)CC1`, the inhibition by setting is: (at 45 µM) -8.8% (inactive); (inhibition, at 15 µM) -4.44%.
`COc1cc2c(cc1O)CC[C@@H]1[C@@H]2CC[C@]2(C)[C@@H](O)CC[C@@H]12`: the inhibition (at 45 µM) is 1.97% (inactive) and the inhibition (inhibition, at 15 µM) was 3.36%.
The like results for `NCCSSCCN` were, in that order, -10.9% (inactive) and -6.09%.
`CC(C)C[C@H](NC(=O)[C@H](O)[C@H](N)Cc1ccccc1)C(=O)O`: the inhibition is -1.92% (inactive) (at 45 µM) and -0.07% (inhibition, at 15 µM).
The like results for `NC(N)=[N+]1CCc2ccccc2C1` were, in that order, -8.81% (inactive) and 1.64%.
The like results for `S=C(S)OC1CC2CC1C1CCCC21` (configuration not stated) were, in that order, -5.42% (inactive) and 6.45%.
For `CCCCCCCCCCCCCCCC(=O)OC(CC(=O)O)C[N+](C)(C)C` (configuration not stated), in that order: 12.7% (inactive) and 4.2%.
`CC(=O)NCCc1c[nH]c2ccc(O)cc12`: the inhibition runs as follows: (at 45 µM) -5.1% (inactive); (inhibition, at 15 µM) 4.29%.
The like results for `C[N+](C)(C)CC=O` were, in that order, 0.73% (inactive) and -1.9%.
With `OCCN1CCN(CC/C=C2/c3ccccc3Sc3ccc(C(F)(F)F)cc32)CC1`, the inhibition reads like this: (at 45 µM) 3.87% (inactive); (inhibition, at 15 µM) 3.25%.
As to `Nc1nc(Cl)nc2c1ncn2[C@@H]1O[C@H](COP(=O)(O)OP(=O)(O)OP(=O)(O)O)[C@H](O)C1O` (some centres not stated), the inhibition was -8.59% (inactive) (at 45 µM) and -0.94% (inhibition, at 15 µM).
For `O=C(O)CCC(NC(=O)c1ccccc1C(=O)O)C(=O)O` (configuration not stated), in that order: -0.22% (inactive) and 0.4%.
For `Cc1cc(N)c2ccccc2[n+]1CCCCCCCCCC[n+]1c(C)cc(N)c2ccccc21`, in that order: 19.8% (inactive) and 30.1%.
As to `COc1ccccc1N1CCN(CCN(C(=O)c2ccc(I)cc2)c2ccccn2)CC1`, the inhibition by setting is: (at 45 µM) 10.1% (inactive); (inhibition, at 15 µM) 2.05%.
The like results for `CC(C)[N+](C)(CCOC(=O)C1c2ccccc2Oc2ccccc21)C(C)C` were, in that order, 7.96% (inactive) and 8.56%.
The like results for `NC(=NCc1ccc(Cl)c(Cl)c1)NC(=O)c1nc(Cl)c(N)nc1N` were, in that order, 2.8% (inactive) and -1.44%.
For `N#C/C(=C\c1ccc(O)c(O)c1)C(=O)c1ccc(O)c(O)c1`, in that order: 59.5% [fluorescence artefact?] (active) and 57.3%.
With `Oc1cc(O)cc(/C=C/c2ccc(O)c(O)c2)c1`, the inhibition is, setting by setting: (at 45 µM) 70.5% (inactive); (inhibition, at 15 µM) 32.3%.
For `CSC(N)=NCCC[C@H](N)C(=O)O`, in that order: 0.58% (inactive) and -0.49%.
The like results for `N#CC(=C(\N)Sc1ccccc1N)/C(C#N)=C(/N)Sc1ccccc1N` were, in that order, -6.45% (inactive) and -2.12%.
On to `COc1cccc(OC)c1OCCNCC1COc2ccccc2O1` (configuration not stated), for which the inhibition is 52.7% (inactive) (at 45 µM) and -0.05% (inhibition, at 15 µM).
The like results for `Nc1c(S(=O)(=O)O)cc(Nc2ccc(Nc3nc(Cl)nc(Nc4ccc(S(=O)(=O)O)cc4)n3)c(S(=O)(=O)O)c2)c2c1C(=O)c1ccccc1C2=O` were, in that order, 75.2% [fluorescence artefact?] (active) and 58.5%.
For `Cc1ccccc1CNc1ncnc2c1ncn2C1OC(CO)C(O)C1O` (configuration not stated), in that order: -2.05% (inactive) and -1.9%.
With `N=C(N)c1ccc(OCCCCCOc2ccc(C(=N)N)cc2)cc1` (tested in a mixture with another compound), the inhibition runs as follows: (at 45 µM) 3.73% (inactive); (inhibition, at 15 µM) 1.26%.
For `COc1ccccc1N1CCN(CCCNc2cc(=O)n(C)c(=O)n2C)CC1`, in that order: 4.48% (inactive) and 2.87%.
